# Several values for one entry are separate records, joined by “and”; a condition that tells them apart may be missing. Identical values can stand only once. Counter-ions that a name gives are not always drawn. Out of some 5,800 compounds screened, about 620 (11%) showed activity. The sample as a whole holds a higher share of actives than the screen did. Values without a mark were called inactive.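 Rule for the calls: active = score above a cut-off or among the top three wells of a plate; in these data no inactive exceeds 0.85.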
# Test system: primary human hepatic stellate cells (donor 1)
# Assay: scaled lipid accumulation score (0 = DMSO-like, 1 = nortriptyline-like); higher = stronger HSC inactivation (lipid re-accumulation), active = hit call of the paper
# Details: 48 h
# [1] = library stock concentration: 1 mM
# [2] = library stock concentration: 10 mM
# [3] = library stock concentration: 400 uM
# [4] = library stock concentration: 3.33 mM
# [5] = library stock concentration: 2 mM
# [6] = library stock concentration: 80 uM
structure (smiles),measurement,setting,value
CCCCCCCCCCCCCCCCOC[C@H](COP(=O)([O-])OCC[N+](C)(C)C)SC(=O)CCCCCC [Heptanoyl thio-PC],scaled lipid accumulation score,[1],0.071
Cn1cc(C2=C(c3cn(CCCSC(=N)N)c4ccccc34)C(=O)NC2=O)c2ccccc21 [Ro 31-8220 mesylate],scaled lipid accumulation score,[2],≤ -0.001
Cn1cc(C2=C(c3c4n(c5ccccc35)CCC(CN)C4)C(=O)NC2=O)c2ccccc21 (centres undefined) [Bisindoylmaleimide X  HCl salt (Ro 31-8425) (10 mM)],scaled lipid accumulation score,[2],≤ -0.005
Cn1cc(C2=C(c3c4n(c5ccccc35)CCC(CN)C4)C(=O)NC2=O)c2ccccc21 (centres undefined) [Bisindoylmaleimide X HCl salt (Ro 31-8425) (0.4 mM)],scaled lipid accumulation score,[3],0.132
"NCCCn1cc(C2=C(c3c[nH]c4ccccc34)C(=O)NC2=O)c2ccccc21 [Bisindolylmaleimide III, Hydrochloride]",scaled lipid accumulation score,[4],≤ 0
Cn1cc(C2=C(c3ccc(Cl)cc3Cl)C(=O)NC2=O)c2ccccc21 [listing 1 of 5 here],scaled lipid accumulation score,[2],1.22 (active)
O=C1NC(=O)C(c2cn(CCCO)c3ncccc23)=C1c1cnccn1 [GSK-3b Inhibitor XI],scaled lipid accumulation score,[4],0.065
Cn1cc(C2=C(c3cn(CCCN)c4ccccc34)C(=O)NC2=O)c2ccccc21 [Bisindolylmaleimide VIII (acetate)],scaled lipid accumulation score,[1],≤ 0
Cn1cc(C2=C(c3cn(CCCSC(=N)N)c4ccccc34)C(=O)NC2=O)c2ccccc21 [Bisindolylmaleimide IX (mesylate)],scaled lipid accumulation score,[1],≤ 0
Cn1cc(C2=C(c3c4n(c5ccccc35)CCC(CN)C4)C(=O)NC2=O)c2ccccc21 (centres undefined) [Bisindoylmaleimide X HCl salt (Ro 31-8425) (2 mM)],scaled lipid accumulation score,[5],≤ 0
CCCCn1c2ccc(O)cc2c2c3c(c(-c4ccccc4Cl)cc21)C(=O)NC3=O [Wee1 Inhibitor II],scaled lipid accumulation score,[4],≤ 0
Cn1cc(C2=C(c3ccc(Cl)cc3Cl)C(=O)NC2=O)c2ccccc21 [listing 2 of 5 here],scaled lipid accumulation score,[2],1.37 (active)
Cn1cc(C2=C(c3ccc(Cl)cc3Cl)C(=O)NC2=O)c2ccccc21 [listing 3 of 5 here],scaled lipid accumulation score,[6],0.035
same,scaled lipid accumulation score,[3],≤ -0.009 and 0.379
same,scaled lipid accumulation score,[5],0.225
same,scaled lipid accumulation score,[4],0.555
same,scaled lipid accumulation score,[2],0.564
Cn1cc(/C=C2\C(=O)Nc3cccnc32)c2ccccc21,scaled lipid accumulation score,[3],≤ -0.005
same,scaled lipid accumulation score,[5],0.002
same,scaled lipid accumulation score,[2],≤ -0.001 and ≤ -0.005
Cn1cc(C2=C(c3ccc(Cl)cc3Cl)C(=O)NC2=O)c2ccccc21 [listing 4 of 5 here],scaled lipid accumulation score,[5],1.13 (active)
same,scaled lipid accumulation score,[2],1.17 (active)
Cn1cc(C2=C(c3cn(CCCSC(=N)N)c4ccccc34)C(=O)NC2=O)c2ccccc21,scaled lipid accumulation score,[6],0.068
same,scaled lipid accumulation score,[3],0.267
same,scaled lipid accumulation score,[5],≤ 0
same,scaled lipid accumulation score,[4],≤ 0
same,scaled lipid accumulation score,[2],0.848
same,scaled lipid accumulation score,library stock concentration: 10.9 mM,0.832
Cn1cc(C2=C(c3cn(CCCSC(=N)N)c4ccccc34)C(=O)NC2=O)c2ccccc21 [Ro 31-8220 Mesylate],scaled lipid accumulation score,[4],≤ -0.009
same,scaled lipid accumulation score,[2],0.514
Cn1cc(C2=C(c3ccc(Cl)cc3Cl)C(=O)NC2=O)c2ccccc21 [listing 5 of 5 here],scaled lipid accumulation score,[2],1.03 (active)
CCCCCCCCCCCCCCCC(=O)OCC [Palmitic Acid ethyl ester],scaled lipid accumulation score,[1],≤ 0
C[N+]1(C)C[C@H](O)C[C@H]1C(=O)[O-] [Betonicine],scaled lipid accumulation score,,≤ 0
CCCCC[C@H](O)/C=C/[C@H]1CCC(=O)[C@@H]1C/C=C\CCCC(=O)O [11-deoxy Prostaglandin E2],scaled lipid accumulation score,[1],0.072
CC[C@H](CO)Nc1nc(NCc2ccccc2O)c2ncn(C(C)C)c2n1 [Olomoucine II],scaled lipid accumulation score,[4],0.299
NC1=N[C@@]2(c3cc(NC(=O)c4ccc(F)cn4)ccc3F)COC[C@H]2CS1,scaled lipid accumulation score,[4],0.012
same,scaled lipid accumulation score,[2],0.209
C[C@]12CCC(=O)C=C1CC[C@@H]1[C@@H]2[C@@H](O)C[C@@]2(C)[C@H]1CC[C@]2(O)C(=O)COP(=O)(O)O [Hydrocortisone phosphate triethylamine],scaled lipid accumulation score,library stock concentration: 3.1 mM,≤ -0.001
CCOc1nc2cccc(C(=O)O)c2n1Cc1ccc(-c2ccccc2-c2noc(=O)[nH]2)cc1 [Azilsartan],scaled lipid accumulation score,[4],≤ 0
same,scaled lipid accumulation score,[2],≤ 0
CCCCC[C@H](O)/C=C/[C@H]1C(=O)C[C@H](O)[C@@H]1C/C=C/CCCC(=O)O [5-trans Prostaglandin D2],scaled lipid accumulation score,[1],≤ 0
COC(=O)C1=C(C)NC(C)=C(C(=O)OCCCN2CCC(c3ccccc3)(c3ccccc3)CC2)[C@@H]1c1cccc([N+](=O)[O-])c1 [(R)-(-)-Niguldipine hydrochloride],scaled lipid accumulation score,[2],≤ -0.006
C=C1C(=O)OC2CC1C(OC(C)=O)C/C(C)=C/CC/C(C)=C/CC[C@]2(C)O (some centres undefined) [Crassin acetate],scaled lipid accumulation score,[2],1.04 (active)
C=C1C(=O)O[C@H]2[C@H]1CC/C(C)=C/CC[C@@]1(C)O[C@@H]21 [Parthenolide],scaled lipid accumulation score,,0.539
same,scaled lipid accumulation score,[2],0.317 and 0.269
same,scaled lipid accumulation score,library stock concentration: 20.1 mM,0.417
C=C1C(=O)O[C@@H]2/C=C(\C)CC/C=C(\C)CC[C@@H]12 [Costunolide],scaled lipid accumulation score,[4],≤ 0
same,scaled lipid accumulation score,[2],0.163 and ≤ -0.001
C=C1C(=O)O[C@H]2[C@H]1CC/C(C)=C/CC[C@@]1(C)O[C@@H]21 [(-)-Parthenolide],scaled lipid accumulation score,[4],0.099
same,scaled lipid accumulation score,[2],0.534
CCCCCCCC/C=C\CCCCCCCCOC[C@H](COP(=O)([O-])OCC[N+](C)(C)C)OC(C)=O,scaled lipid accumulation score,[1],≤ -0.018
CC(=O)NCC(=O)N[C@H](CCC(=O)O)C(=O)O [N-Acetylglycyl-D-glutamic acid],scaled lipid accumulation score,[2],≤ 0
CN(C)CCCN1c2ccccc2CCc2ccc(Cl)cc21 [Clomipramine hydrochloride],scaled lipid accumulation score,library stock concentration: 5.7 mM,0.836
CN(C)CCCN1c2ccccc2CCc2ccc(Cl)cc21.Cl [Clomipramine hydrochloride],scaled lipid accumulation score,[2],1.31 (active)

# From the supplement of paper PMC9135407
